Records with an inconclusive call do not appear. The source made the active and inactive calls. Rule for the calls, unless noted: active = hit-call score of the fitted dose curve at least 0.9, where 1 is the maximum; inactive = score below 0.9.
What was measured:
[1] = read-out: E-selectin (Homo sapiens) (UniProt P16581); assay: BSK_3C_Eselectin: BioMAP Diversity Plus: 3C Assay for Eselectin Biomarker Activity (AID 2283015); settings: primary human endothelial cells (HUVEC); actives raise or lower the signal
In short: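 HUVEC, 3C stimulation; compound exposure 24 h; E-selectin by ELISA; gain- or loss-of-signal fitted bidirectionally vs DMSO baseline.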

[2] = read-out: Monocyte Chemoattractant Protein-1 (MCP1), CCL2 (gene 6347); assay: BSK_3C_MCP1: BioMAP Diversity Plus: 3C Assay for Monocyte Chemoattractant Protein-1 (MCP1) Biomarker Activity (AID 2283017); settings: primary human endothelial cells (HUVEC); actives raise or lower the signal
In short: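 HUVEC, 3C system; 24 h chemical exposure; MCP-1 by ELISA; bidirectional curve fit vs DMSO baseline.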

[3] = read-out: Monocyte Chemoattractant Protein-1 (MCP1), CCL2 (gene 6347); assay: BSK_4H_MCP1: BioMAP Diversity Plus: 4H Assay for Monocyte Chemoattractant Protein-1 (MCP1) Biomarker Activity (AID 2283018); settings: primary human endothelial cells (HUVEC); actives raise or lower the signal
In short: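 Primary human umbilical vein endothelium is exposed to chemical for 24 h before MCP-1 is assayed by ELISA. Concentration-response fitted bidirectionally relative to DMSO.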

[4] = read-out: Human Leukocyte Antigen - DR isotype (HLADR), HLA-DRA (gene 3122); assay: BSK_3C_HLADR: BioMAP Diversity Plus: 3C Assay for Human Leukocyte Antigen - DR isotype (HLADR) Biomarker Activity (AID 2283019); settings: primary human endothelial cells (HUVEC); actives raise or lower the signal
In short: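 HUVEC, 3C stimulation, 24 h post-dose; HLA-DR by ELISA; bidirectional curve fit vs DMSO baseline; gain or loss of signal scored.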

[5] = read-out: Interleukin-8 (IL8), CXCL8 (gene 3576); assay: BSK_3C_IL8: BioMAP Diversity Plus: 3C Assay for Interleukin-8 (IL8) Biomarker Activity (AID 2283020); settings: primary human endothelial cells (HUVEC); actives raise or lower the signal
In short: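 Using DMSO-treated wells as the baseline, bidirectional curve fitting was applied to ELISA-measured IL-8 from human umbilical vein endothelial cultures sampled 24 h after compound addition.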

[6] = read-out: Monokine induced gamma interferon (MIG), CXCL9 (gene 4283); assay: BSK_3C_MIG: BioMAP Diversity Plus: 3C Assay for Monokine induced gamma interferon (MIG) Biomarker Activity (AID 2283021); settings: primary human endothelial cells (HUVEC); actives raise or lower the signal;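 for AC50: MIG protein level measured by immunoassay in the treated endothelial cultures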
In short: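 ELISA-measured MIG in dosed HUVEC 3C cultures at 24 h, analysed by bidirectional fitting with DMSO defining baseline activity.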

[7] = BSK_3C_SRB: Viability Assessment in the BioMAP Diversity Plus: 3C Assay (AID 2283023); settings: primary human endothelial cells (HUVEC);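 note: fitted both ways against DMSO so a hit may be signal rise or drop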
In short: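 HUVEC, 24 h post-dose; 10% TCA fix, 0.1% SRB stain, A560 nm. Bidirectional curve fit vs DMSO negative control.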

[8] = read-out: Matrix Metallopeptidase 1 (MMP1), MMP1 (gene 4312); assay: BSK_BE3C_MMP1: BioMAP Diversity Plus: BE3C Assay for Matrix Metallopeptidase 1 (MMP1) Biomarker Activity (AID 2283024); settings: primary human bronchial epithelial cells; actives raise or lower the signal
In short: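 In this multiplexed primary-cell system, human bronchial epithelium received chemicals for 24 h before an ELISA for MMP1. Values reflect bidirectional fits normalised to the DMSO baseline.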

[9] = read-out: Pselectin, SELP (gene 6403); assay: BSK_4H_Pselectin: BioMAP Diversity Plus: 4H Assay for Pselectin Biomarker Activity (AID 2283026); settings: primary human endothelial cells (HUVEC); actives raise or lower the signal
In short: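 Bidirectional fits against DMSO gave the endpoint. Cells: primary human umbilical vein endothelium, chemical-treated for 24 h before ELISA detection of P-selectin.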

[10] = BSK_BE3C_SRB: Viability Assessment in the BioMAP Diversity Plus: BE3C Assay (AID 2283028); settings: primary human bronchial epithelial cells;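 for AC50: fitted both ways so AC50 may mark signal gain or loss versus DMSO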
In short: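 Primary human bronchial epithelium; chemical dosing, 24 h; 10% TCA fix, 0.1% SRB stain, A560; bidirectional fit vs DMSO baseline.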

[11] = read-out: Thrombomodulin, THBD (gene 7056); assay: BSK_3C_Thrombomodulin: BioMAP Diversity Plus: 3C Assay for Thrombomodulin Biomarker Activity (AID 2283029); settings: primary human endothelial cells (HUVEC); actives raise or lower the signal
In short: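 In a multiplexed primary-cell system, human umbilical vein endothelium received chemical and was assayed 24 h later for thrombomodulin by ELISA. Parallel cultures were SRB-stained (0.1% SRB after 10% TCA fixation, read at 560 nm) to flag cytotoxicity.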

[12] = read-out: Urokinase-type plasminogen activator receptor (uPAR), PLAUR (gene 5329); assay: BSK_4H_uPAR: BioMAP Diversity Plus: 4H Assay for Urokinase-type plasminogen activator receptor (uPAR) Biomarker Activity (AID 2283030); settings: primary human endothelial cells (HUVEC); actives raise or lower the signal
In short: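 HUVEC, 24 h post-dose; uPAR by ELISA; bidirectional fit vs DMSO baseline.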

[13] = read-out: Vascular endothelial growth factor receptor 2 (Homo sapiens) (UniProt P35968); assay: BSK_4H_VEGFRII: BioMAP Diversity Plus: 4H Assay for Vascular endothelial growth factor receptor 2 (VEGFR2) Biomarker Activity (AID 2283031); settings: primary human endothelial cells (HUVEC); actives raise or lower the signal;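 for AC50: cell-surface VEGFR2 protein level quantified by ELISA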
In short: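 HUVEC (human primary), 4H system; 24 h post-dose; VEGFRII by ELISA; bidirectional curve fit vs DMSO baseline; gain or loss of signal scored.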

[14] = read-out: Human Leukocyte Antigen - DR isotype (HLADR), HLA-DRA (gene 3122); assay: BSK_BE3C_HLADR: BioMAP Diversity Plus: BE3C Assay for Human Leukocyte Antigen - DR isotype (HLADR) Biomarker Activity (AID 2283032); settings: primary human bronchial epithelial cells; actives raise or lower the signal
In short: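 BioMAP BE3C format: human bronchial epithelium, 24 h compound treatment, ELISA detection of HLA-DR, with bidirectional analysis relative to DMSO.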

[15] = read-out: Vascular cell adhesion molecule 1 (VCAM1), VCAM1 (gene 7412); assay: BSK_4H_VCAM1: BioMAP Diversity Plus: 4H Assay for Vascular cell adhesion molecule 1 (VCAM1) Biomarker Activity (AID 2283033); settings: primary human endothelial cells (HUVEC); actives raise or lower the signal
In short: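 In this human endothelial (HUVEC) system, biomarker ELISA was run 24 h after compound addition, and total protein in parallel wells was assessed by SRB at 560 nm; DMSO served as negative control.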

[16] = read-out: Interferon-gamma inducible Protein 10 (IP10), CXCL10 (gene 3627); assay: BSK_BE3C_IP10: BioMAP Diversity Plus: BE3C Assay for Interferon-gamma inducible Protein 10 (IP10) Biomarker Activity (AID 2283034); settings: primary human bronchial epithelial cells; actives raise or lower the signal
In short: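 BE3C cells (human bronchial epithelial, primary); 24 h exposure; ELISA for IP-10; DMSO-referenced bidirectional fit.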

[17] = BSK_3C_Vis: BioMAP Diversity Plus: 3C Assay for Morphology Visualization (AID 2283025); settings: primary human endothelial cells (HUVEC);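 note: fitted both ways so gain or loss versus DMSO counts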
In short: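 Light-microscopy morphology readout, 24 h exposure, human primary umbilical vein endothelium; analysed relative to DMSO with bidirectional fitting.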

[18] = BSK_4H_SRB: Viability Assessment in the BioMAP Diversity Plus: 4H Assay (AID 2283027); settings: primary human endothelial cells (HUVEC);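 note: cells exposed to compound for 24 h before staining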;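 for AC50: curves fitted both ways versus DMSO so AC50 may be loss or gain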
In short: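 Cytotoxicity read-out in primary human endothelial cells: after 24 h compound exposure, cells were TCA-fixed (10%), stained with 0.1% SRB and absorbance taken at 560 nm. Values fitted in both directions relative to DMSO.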

[19] = biological target: human Vitamin D Receptor (VDR), VDR (gene 7421) (UniProt P11473); assay: ATG_VDR_TRANS: Attagene TRANS-FACTORIAL HepG2 Assay for human Vitamin D Receptor (VDR) (AID 2283022; active = hit-call score of the fitted dose curve at least 0.9, where 1 is the maximum)
human Vitamin D Receptor (VDR), VDR (gene 7421), sequence (P11473 whole entry, looked up, the tested form may be a part): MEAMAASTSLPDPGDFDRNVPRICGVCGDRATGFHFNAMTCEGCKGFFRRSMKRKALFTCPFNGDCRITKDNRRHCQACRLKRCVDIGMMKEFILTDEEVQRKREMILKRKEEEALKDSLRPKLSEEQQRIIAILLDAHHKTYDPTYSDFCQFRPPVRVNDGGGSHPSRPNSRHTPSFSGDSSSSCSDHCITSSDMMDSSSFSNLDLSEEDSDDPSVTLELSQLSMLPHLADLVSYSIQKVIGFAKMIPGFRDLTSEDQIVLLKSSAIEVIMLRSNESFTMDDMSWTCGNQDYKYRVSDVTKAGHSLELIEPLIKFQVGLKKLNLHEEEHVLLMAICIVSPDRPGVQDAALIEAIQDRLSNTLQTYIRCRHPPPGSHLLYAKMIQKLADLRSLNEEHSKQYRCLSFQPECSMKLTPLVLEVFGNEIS
In short: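 RT-PCR/capillary electrophoresis read-out of reporter mRNA induction in transiently transfected HepG2; 24 h dosing; chimeric NR-Gal4 (TRANS format); gain-of-signal fit against DMSO baseline.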

Measured: AC50

E-selectin (Homo sapiens), sequence (P16581 whole entry, looked up): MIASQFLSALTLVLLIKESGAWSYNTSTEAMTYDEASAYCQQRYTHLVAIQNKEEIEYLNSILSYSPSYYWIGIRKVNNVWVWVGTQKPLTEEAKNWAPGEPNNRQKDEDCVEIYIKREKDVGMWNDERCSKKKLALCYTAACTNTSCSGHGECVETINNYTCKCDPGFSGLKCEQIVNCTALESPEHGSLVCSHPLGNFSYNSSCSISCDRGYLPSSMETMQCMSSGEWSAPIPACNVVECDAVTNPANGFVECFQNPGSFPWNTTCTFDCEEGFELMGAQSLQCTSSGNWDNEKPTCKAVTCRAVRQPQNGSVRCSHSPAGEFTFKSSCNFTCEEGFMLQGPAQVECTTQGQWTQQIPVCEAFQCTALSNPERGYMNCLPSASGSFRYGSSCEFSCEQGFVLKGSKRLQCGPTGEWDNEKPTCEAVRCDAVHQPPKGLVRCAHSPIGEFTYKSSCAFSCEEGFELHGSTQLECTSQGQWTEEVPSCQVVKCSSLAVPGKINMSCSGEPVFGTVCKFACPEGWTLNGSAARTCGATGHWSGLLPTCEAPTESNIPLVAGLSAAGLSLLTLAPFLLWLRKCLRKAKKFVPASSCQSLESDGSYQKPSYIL

C1=CCCC=CCCC=CCC1
inactive: [1] | [2] | [3] | [4] | [5] | [6] | [7] | [8] | [9] | [10] | [11] | [12] | [13] | [14] | [15] | [16]

CCc1cc(SCc2sc(-c3ccc(C(F)(F)F)cc3)nc2CN2CCN(c3ccc(OC)cc3)CC2)ccc1OCC(=O)O
active: [1] 15.2 µM | [2] 12 µM | [3] 8.42 µM | [4] 11.4 µM | [5] 16.7 µM | [6] 16.9 µM | [7] 5.75 µM | [8] 9.73 µM | [9] 11.3 µM | [10] 5.19 µM | [11] 37 µM | [12] 16 µM | [13] 4.8 µM | [14] 5.41 µM | [15] 10 µM | [16] 3.2 µM

CC(C)CC(C)(O)C#CC(C)(O)CC(C)C (stereo unspecified)
inactive: [1] | [2] | [4] | [5] | [6] | [7] | [8] | [17] | [9] | [18] | [10] | [11] | [12] | [15] | [16]

CCCCCCc1ccc(O)cc1O
active: [1] 30.8 µM | [2] 32.5 µM | [3] 16.2 µM | [4] 39 µM | [5] 32.4 µM | [6] 3.97 µM | [7] 34.9 µM | [9] 32.3 µM | [18] 32.5 µM | [10] 35.5 µM | [12] 36.6 µM | [14] 29.5 µM | [15] 31.8 µM | [16] 32.2 µM
inactive: [19] | [8] | [11] | [13]

O=C(O)CC(O)C(=O)O (stereo unspecified)
inactive: [1] | [2] | [3] | [4] | [5] | [6] | [7] | [8] | [17] | [9] | [10] | [11] | [12] | [13] | [14] | [15] | [16]

CC(O)CN(CCN(CC(C)O)CC(C)O)CC(C)O (stereo unspecified)
inactive: [1] | [2] | [4] | [5] | [6] | [19] | [7] | [8] | [9] | [18] | [10] | [11] | [12] | [13] | [14] | [15] | [16]

CCCC(=O)OCC
inactive: [1] | [2] | [4] | [5] | [6] | [19] | [7] | [8] | [17] | [9] | [10] | [11] | [12] | [13] | [14] | [15] | [16]

COc1ccc(-n2nc(C(F)F)cc2-c2ccc(S(C)=O)cc2)cc1 (stereo unspecified)
inactive: [1] | [2] | [4] | [5] | [6] | [19] | [7] | [8] | [9] | [10] | [11] | [13] | [15] | [16]

O=C(O)c1cccc(Oc2ccccc2)c1
inactive: [1] | [2] | [4] | [5] | [6] | [19] | [7] | [8] | [9] | [18] | [10] | [11] | [12] | [13] | [15] | [16]
